According to the supplement of paper PMC6555819:

Experiments:
Experiment in all cases: PBM binding z-score (relative to random genomic background probes); higher = stronger binding; sequences stand for … in GC…GCGATTGACAGCGTAGAATGAAGG
[1] = test system: FXR:RXRa (NR concentration 270 nM, RXRa partner concentration 90 nM)
Procedure, shortened: (§1)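 Probes were double-stranded and carried 34-nt variable regions with direct-repeat seeds, single-nucleotide variants, half-site ablations and random human genomic background sequences, printed on custom Agilent 4×180K protein-binding microarrays. Arrays were incubated 1 h with ligand-free nuclear receptor dimers in PBS pH 7.4, 2% milk, 0.02% Triton X-100, 1 mM DTT, 0.2 mg/mL BSA and 0.4 mg/ml salmon testes DNA. Antibodies against each partner (one per run) detected binding, and scanned fluorescence was regression-normalized. Binding z-scores use the random background probes as reference.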

[2] = test system: LXRa:RXRa (NR concentration 270 nM, RXRa partner concentration 90 nM)
Procedure, shortened: as §1

[3] = test system: LXRa homodimer (NR concentration 270 nM)
Procedure, shortened: as §1

[4] = test system: LXRb:RXRa (NR concentration 270 nM, RXRa partner concentration 90 nM)
Procedure, shortened: as §1

[5] = test system: LXRb homodimer (NR concentration 270 nM)
Procedure, shortened: as §1

[6] = test system: PPARa:RXRa (NR concentration 270 nM, RXRa partner concentration 90 nM)
Procedure, shortened: as §1

[7] = test system: PPARg:RXRa (NR concentration 180 nM, RXRa partner concentration 90 nM)
Procedure, shortened: as §1

[8] = test system: PPARg:RXRa 270nM:90nM, anti-RXR (NR concentration 270 nM, RXRa partner concentration 90 nM)
Procedure, shortened: as §1

[9] = test system: PPARg:RXRa 30nM:10nM, anti-RXR (NR concentration 30 nM, RXRa partner concentration 10 nM)
Procedure, shortened: as §1

[10] = test system: PPARg:RXRa 90nM:30nM, anti-RXR (NR concentration 90 nM, RXRa partner concentration 30 nM)
Procedure, shortened: as §1

[11] = test system: PPARg:RXRa DBDmut IVT, anti-RXR (DBD mutation: RXRa K156A/R161A, NR concentration 270 nM, RXRa partner concentration 90 nM)
Procedure, shortened: as §1

[12] = test system: PPARg:RXRa IVT, anti-PPARg (NR concentration 270 nM, RXRa partner concentration 90 nM)
Procedure, shortened: as §1

[13] = test system: PPARg DBDmut:RXRa IVT, anti-PPARg (DBD mutation: PPARg1 K132A/R137A, NR concentration 270 nM, RXRa partner concentration 90 nM)
Procedure, shortened: as §1

[14] = test system: PPARg DBDmut IVT, anti-PPARg (DBD mutation: PPARg1 K132A/R137A, NR concentration 270 nM)
Procedure, shortened: as §1

[15] = test system: PPARg homodimer (NR concentration 180 nM)
Procedure, shortened: as §1

[16] = test system: PXR:RXRa (NR concentration 270 nM, RXRa partner concentration 90 nM)
Procedure, shortened: as §1

[17] = test system: PXR homodimer (NR concentration 270 nM)
Procedure, shortened: as §1

[18] = test system: RARa:RXR (NR concentration 270 nM, RXRa partner concentration 90 nM)
Procedure, shortened: as §1

[19] = test system: RARa homodimer (NR concentration 270 nM)
Procedure, shortened: as §1

[20] = test system: RARb:RXRa (NR concentration 270 nM, RXRa partner concentration 90 nM)
Procedure, shortened: as §1

Sequence | PBM binding z-score [1] | PBM binding z-score [2] | PBM binding z-score [3] | PBM binding z-score [4] | PBM binding z-score [5] | PBM binding z-score [6] | PBM binding z-score [7] | PBM binding z-score [8] | PBM binding z-score [9] | PBM binding z-score [10] | PBM binding z-score [11] | PBM binding z-score [12] | PBM binding z-score [13] | PBM binding z-score [14] | PBM binding z-score [15] | PBM binding z-score [16] | PBM binding z-score [17] | PBM binding z-score [18] | PBM binding z-score [19] | PBM binding z-score [20]
GATACAGGGTCAGCTAGCGGCCAGAGTATGGAAA | 4.95 | 2.67 | -0.847 | 2.34 | -0.774 | 4.56 | 3.77 | 3.29 | 0.52 | 2.01 | 1.01 | 2.05 | 0.0696 | -0.868 | 1.51 | 2.37 | -0.651 | 3.79 | 0.418 | 3.96
ATCTCTAGGTAAGAGTCAGTTCAGTGAAGAACGC | 0.322 | 0.41 | 0.44 | 0.262 | 0.685 | 0.413 | 0.239 | 1.03 | 0.45 | 0.958 | 1.76 | 1.41 | 0.489 | 0.902 | 1.16 | 0.741 | 1.13 | 0.349 | 1.11 | 0.454
GCCTACGGGTCAAAGGTTATAGCATGAATAGAAT | 7.04 | 5.56 | 0.447 | 5.59 | -0.175 | 6.6 | 10.4 | 8.66 | 7.8 | 9.24 | 2.12 | 4.99 | 1.03 | 0.485 | 1.95 | 6.12 | 0.219 | 8.24 | 0.254 | 4.34
ACCGAAAGGTCGTGAGGTGAGTATACAGAAAGGC | 5.42 | 3.86 | -0.204 | 3.02 | 0.134 | 5.29 | 3.99 | 4.37 | 1.42 | 2.8 | 0.638 | 2.23 | 0.794 | 0.846 | 1.51 | 3.29 | -0.242 | 4.22 | 0.0801 | 4
TGAGTGAGGTTAAAGATCAGGGAACGTGGCGTCG | 2.78 | 2.38 | -0.367 | 1.88 | 1.13 | 4.05 | 3.48 | 4.58 | 2.61 | 3.92 | 0.116 | 1.91 | 0.365 | 0.826 | 1.29 | 2.13 | 0.027 | 3.26 | 0.307 | 2.15
GCAGACAGGTGAAACGCAGGTAATTCAGGGTGGC | -0.0187 | -0.113 | -0.552 | -0.337 | -1.33 | 0.845 | 0.419 | -0.127 | -0.526 | -0.551 | 0.893 | 0.576 | -0.406 | -0.569 | 0.0586 | -0.158 | -0.351 | 0.462 | -0.448 | 0.697
GCGACTGGGGCATCAGCAGGTTACCTTAACTTAA | -0.0462 | -0.17 | -0.509 | 0.761 | -0.96 | 1.16 | 0.496 | 0.878 | -0.313 | 0.578 | 3.64 | 3.03 | -1.1 | -0.949 | 0.152 | 0.367 | -0.375 | 0.558 | -0.549 | 0.828
CGTCCAAGGTCAGAGAGGTTAGTGAATGCCGAGT | 5.32 | 3.46 | 0.378 | 2.89 | -0.248 | 4.18 | 2.47 | 2.56 | 0.275 | 1.48 | 2.24 | 2.47 | -0.113 | -0.422 | 2.06 | 3.93 | 4.8 | 3.47 | 0.223 | 4.7
AGAACGAGGGAACGCTGAGTTGATAGCAGAGTAG | -0.288 | -0.46 | -0.611 | -0.674 | -0.803 | -0.499 | 0.464 | -0.265 | -0.0206 | -0.332 | 0.157 | 0.0104 | -0.0244 | -0.171 | -0.732 | -0.323 | -0.229 | -0.613 | 0.201 | -0.517
CGAACTAGGTCAAGGACAGTGATTCTCCGCACGC | 3.46 | 2.21 | 0.289 | 1.56 | -0.542 | 4.8 | 7.19 | 6.34 | 3.52 | 5.66 | 8.31 | 8.3 | 2.89 | 2.07 | 1.69 | 1.37 | -0.0135 | 2.28 | 0.11 | 4.21
CTACCTAGGTGAACAAGGTCGTTGATTACTATTC | 0.921 | 0.98 | 0.31 | 1.61 | -0.219 | 2.31 | 1.31 | 1.36 | -0.0446 | 0.717 | 4.5 | 3.81 | 0.734 | 0.335 | 1.52 | 2.25 | 1.14 | 1.95 | 0.759 | 1.5
CAAACTAGGTTAAGGTCAAAGTCGGTTTGTGCCA | 5.87 | 5.27 | 3.87 | 4.36 | 1.08 | 5.45 | 7.13 | 6.97 | 5.07 | 7.2 | 7.61 | 7.5 | 2.24 | 3.72 | 4.36 | 5.2 | 3.07 | 5.71 | 2.29 | 4.32
ATCGAAAGGTCGACAAGGTGAGTATACACCGTTT | 4.68 | 3.45 | 0.283 | 3 | 0.522 | 4.41 | 2.79 | 3.21 | 1.2 | 2.21 | 0.456 | 1.98 | 1.72 | 1.65 | 1.43 | 2.86 | 0.683 | 3.78 | 0.202 | 4.02
